This is an account of results in PubChem BioAssay (NCI).

Compounds without any hit were thinned out: in the full panel of roughly 83,000, 20% have a hit.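 Single-concentration screen, 48 h exposure, 96-well plates. Endpoint: percent growth. Below 10 = active.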 Unmarked numbers belong to inactive results. Calls of active or inactive are those of the source.

Among the test systems are NCI-H23 lung; NCI-H226 lung; NCI-H322M lung; HOP-62 NSCLC; NCI-H460 lung; NCI-H522 lung; A549/ATCC NSCLC; 786-0 renal; COLO 205 colon; DU-145 prostate; K-562 leukemia; MALME-3M melanoma; MDA-MB-231 breast; RXF 393 renal; SF-268 CNS; SF-295 CNS; SF-539 CNS; UACC-257 melanoma; M14 melanoma; HOP-92 NSCLC.
Holding throughout (assay): NCI-60 one-dose screen, 48 h (100 = growth as untreated, 0 = no growth, -100 = all killed)
What all share (conditions): 10 µM unless noted

Regarding `Nc1cc(-c2ccccc2)ccc1O`, the growth with NCI-H23 lung was 101%; with NCI-H226 lung, 112%; in the experiment on NCI-H322M lung, 87.2%; in the experiment on HOP-62 NSCLC it was 122%; with NCI-H460 lung, 102%; in the experiment on NCI-H522 lung, 96.3%. Moreover, the growth was 65.7% with A549/ATCC NSCLC; 97.8% in the experiment on 786-0 renal; 110% in the experiment on COLO 205 colon; 103% with DU-145 prostate; 59.2% with K-562 leukemia; 121% in the experiment with MALME-3M melanoma. Moreover, the growth in the experiment with MDA-MB-231 breast is 82.7%; with RXF 393 renal, 30.3%; in the experiment on SF-268 CNS, 78.2%; in the experiment on SF-295 CNS, 134%; with SF-539 CNS, 105%; in the experiment with UACC-257 melanoma, 120%. The growth in the experiment with M14 melanoma is 103%.

Consider `O=C(c1ccccc1)C(O)C(Br)(CBr)c1ccccc1` (configuration not stated), for which the growth in the experiment on NCI-H23 lung was 74.9%; with NCI-H226 lung, 90.2%; in the experiment with NCI-H322M lung it was 101%; in the experiment on HOP-62 NSCLC, 107%; in the experiment with HOP-92 NSCLC, 47.2%; in the experiment on NCI-H522 lung, -30.8% (active). Moreover, the growth in the experiment with A549/ATCC NSCLC is 88.5%; with 786-0 renal, 105%; in the experiment on COLO 205 colon, 120%; in the experiment on DU-145 prostate, 87.1%; in the experiment on K-562 leukemia, 50.8%; in the experiment with MALME-3M melanoma, 99.9%. The growth in the experiment with MDA-MB-231 breast was 91.6%; in the experiment with RXF 393 renal, 105%; in the experiment on SF-268 CNS, 98.8%; with SF-295 CNS, 103%; in the experiment with SF-539 CNS, 107%; with UACC-257 melanoma it was 72.5%. The growth with M14 melanoma is 82.6%.

In the case of `CCC1CCCCN1C(=S)N/N=C(\C)c1ccccn1` (configuration not stated), the growth in the experiment on NCI-H23 lung is 20.8%; with NCI-H226 lung, 7.86% (active); with NCI-H322M lung, 8.13% (active); in the experiment with HOP-62 NSCLC it was 10.2%; with NCI-H460 lung it was -38.7% (active); in the experiment on NCI-H522 lung, -18.6% (active). The growth with A549/ATCC NSCLC is 2.7% (active); in the experiment with 786-0 renal, 11.3%; in the experiment with COLO 205 colon it was -37.5% (active); in the experiment with DU-145 prostate it was 20.3%; with K-562 leukemia, 12.3%; in the experiment with MALME-3M melanoma, -13.2% (active). For the same compound, the growth in the experiment with MDA-MB-231 breast is 21.5%; in the experiment with RXF 393 renal, 0.202% (active); in the experiment with SF-268 CNS it was 1.82% (active); with SF-295 CNS it was 13%; with UACC-257 melanoma, 0% (active); in the experiment with M14 melanoma it was 0.97% (active).

Consider `S=C(S)OCN1CCOCC1`, for which the growth in the experiment with NCI-H23 lung was 93.8%; with NCI-H226 lung, 97%; in the experiment with NCI-H322M lung, 98%; with HOP-62 NSCLC, 108%; in the experiment with HOP-92 NSCLC it was 86.4%; in the experiment with NCI-H522 lung, 1.59% (active). The growth with A549/ATCC NSCLC is 91.6%; with 786-0 renal it was 108%; with COLO 205 colon, 20.7%; in the experiment with DU-145 prostate it was 86%; with K-562 leukemia, 77.3%; with MALME-3M melanoma, 87.5%. Besides, the growth with MDA-MB-231 breast is 116%; with RXF 393 renal, 107%; in the experiment with SF-268 CNS, 97.9%; in the experiment on SF-295 CNS, 95.6%; with SF-539 CNS it was 101%; in the experiment on UACC-257 melanoma, 42.6%. Besides, the growth with M14 melanoma was 77.4%.

Turning to `CCCCCCCCCCCCNCCCc1ccccc1`, the growth was 89.2% in the experiment with NCI-H23 lung; 96.6% in the experiment on NCI-H226 lung; 91.1% with NCI-H322M lung; 95% with HOP-62 NSCLC; 83.9% with NCI-H460 lung; 63.6% in the experiment on NCI-H522 lung. Also, the growth with 786-0 renal is 69.4%; in the experiment on COLO 205 colon it was -50.8% (active); in the experiment on DU-145 prostate, 84%; in the experiment with K-562 leukemia, 2.28% (active); in the experiment with MALME-3M melanoma, 82.5%; with MDA-MB-231 breast, 61.3%. Also, the growth with SF-268 CNS was 80.6%; in the experiment on SF-295 CNS it was 102%; in the experiment on SF-539 CNS, 69.6%; with UACC-257 melanoma it was 82%; in the experiment with M14 melanoma it was 52%.

As for `O=C1C(=O)c2cc([N+](=O)[O-])ccc2-c2ccccc21`, the growth in the experiment with NCI-H23 lung is -71.8% (active); with NCI-H226 lung it was -98.7% (active); in the experiment on NCI-H322M lung, 96.9%; in the experiment with HOP-62 NSCLC, -93.3% (active); in the experiment on NCI-H460 lung, 16.4%; in the experiment on A549/ATCC NSCLC, -52.2% (active). The growth was -96.7% (active) in the experiment with 786-0 renal; -56.9% (active) in the experiment with COLO 205 colon; -99.2% (active) in the experiment with DU-145 prostate; -9.39% (active) in the experiment on K-562 leukemia; -82.7% (active) in the experiment with MALME-3M melanoma; -50.6% (active) with MDA-MB-231 breast. Also, the growth is -97.2% (active) in the experiment with RXF 393 renal; -84.4% (active) with SF-268 CNS; -82.2% (active) in the experiment on SF-295 CNS; -93% (active) in the experiment with SF-539 CNS; -94.5% (active) in the experiment on UACC-257 melanoma; -90.2% (active) with M14 melanoma.

Turning to `O=C(Nc1ccc(Cl)c(Cl)c1)OCc1ccco1`, the growth with NCI-H23 lung is 58.5%; with NCI-H226 lung, 63.9%; in the experiment with NCI-H322M lung it was 56.6%; in the experiment on HOP-62 NSCLC, 49.3%; with HOP-92 NSCLC, 58.9%; in the experiment with NCI-H522 lung it was 5.5% (active). Besides, the growth in the experiment with A549/ATCC NSCLC was 34.9%; with 786-0 renal it was 57.5%; in the experiment with COLO 205 colon, 64.8%; in the experiment on DU-145 prostate, 54.8%; in the experiment on K-562 leukemia, 15.8%; in the experiment on MALME-3M melanoma it was 68.6%. In addition, the growth is 52.2% with MDA-MB-231 breast; 56% in the experiment with RXF 393 renal; 47.8% with SF-268 CNS; 31.6% in the experiment on SF-295 CNS; 41.8% with SF-539 CNS; 62.6% in the experiment with UACC-257 melanoma. Moreover, the growth in the experiment with M14 melanoma was 44.9%.

`Oc1c(Cl)cc(Cl)cc1C(c1cc(Cl)cc(Cl)c1O)C(Cl)(Cl)Cl`: the growth in the experiment with NCI-H23 lung was -19.9% (active); with NCI-H226 lung, 5.37% (active); in the experiment on NCI-H322M lung it was -21.8% (active); in the experiment on HOP-62 NSCLC it was -6.29% (active); in the experiment on NCI-H460 lung, -20.7% (active); with NCI-H522 lung it was -12.8% (active). Besides, the growth in the experiment with A549/ATCC NSCLC was 1.48% (active); in the experiment with 786-0 renal it was 9.47% (active); in the experiment with COLO 205 colon it was -90.9% (active); in the experiment on DU-145 prostate, 19.3%; with K-562 leukemia, 9.05% (active); in the experiment with MALME-3M melanoma it was -27% (active). Further, the growth in the experiment with MDA-MB-231 breast was -25.1% (active); in the experiment on RXF 393 renal it was -30.7% (active); with SF-268 CNS it was 11.6%; in the experiment on SF-539 CNS it was 4.37% (active); with UACC-257 melanoma, -24.9% (active); in the experiment on M14 melanoma, 17.9%.
